Source: paper PMC9911399, “Two distinct binding modes provide the RNA-binding protein RbFox with extraordinary sequence specificity”
Residue numbers refer to the chain shown, from its start. In all, about 16,000 sequences were measured (“ka relative to ugcaugu”: median about 0.096, highest 2% from about 0.35 on). Shown is part of a subset that was picked to be rich in the highest values.

T1: RBFOX1 RRM RbFoxmut (Fox-RRM*) (Homo sapiens, UniProt Q9NWB1 109-208, R118D;E147R;N151S;E152T)
T1 sequence: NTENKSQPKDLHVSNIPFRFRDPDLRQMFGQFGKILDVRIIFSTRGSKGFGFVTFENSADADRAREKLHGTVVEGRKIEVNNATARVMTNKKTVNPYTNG

B1: CUGGUGC (DNA:RNA)
RNA: GGGAGACCGGAAUUCAGAUUGUCCCUGGUGCUUAAAUCCCGUCGUAGCCACCA
DNA 1: CAATCTGAATTCCGGTCTCCC
DNA 2: TGGTGGCTACGACGGGATT
B2: CGGACCU (DNA:RNA)
RNA: B1 RNA with U26G, G28A, U29C, G30C, C31U
DNA 1: CAATCTGAATTCCGGTCTCCC
DNA 2: TGGTGGCTACGACGGGATT
B3: CGGAUAC (DNA:RNA)
RNA: B1 RNA with U26G, G28A, G30A
DNA 1: CAATCTGAATTCCGGTCTCCC
DNA 2: TGGTGGCTACGACGGGATT
B4: CUCGGCU (DNA:RNA)
RNA: B1 RNA with G27C, U29G, G30C, C31U
DNA 1: CAATCTGAATTCCGGTCTCCC
DNA 2: TGGTGGCTACGACGGGATT
B5: AGCGAAC (DNA:RNA)
RNA: B1 RNA with C25A, U26G, G27C, U29A, G30A
DNA 1: CAATCTGAATTCCGGTCTCCC
DNA 2: TGGTGGCTACGACGGGATT
B6: UCGAUAG (DNA:RNA)
RNA: B1 RNA with C25U, U26C, G28A, G30A, C31G
DNA 1: CAATCTGAATTCCGGTCTCCC
DNA 2: TGGTGGCTACGACGGGATT
B7: AGCAAGC (DNA:RNA)
RNA: B1 RNA with C25A, U26G, G27C, G28A, U29A
DNA 1: CAATCTGAATTCCGGTCTCCC
DNA 2: TGGTGGCTACGACGGGATT
B8: GGGGAAC (DNA:RNA)
RNA: B1 RNA with C25G, U26G, U29A, G30A
DNA 1: CAATCTGAATTCCGGTCTCCC
DNA 2: TGGTGGCTACGACGGGATT
B9: CGGCAUA (DNA:RNA)
RNA: B1 RNA with U26G, G28C, U29A, G30U, C31A
DNA 1: CAATCTGAATTCCGGTCTCCC
DNA 2: TGGTGGCTACGACGGGATT
B10: GGCAUGU (DNA:RNA)
RNA: B1 RNA with C25G, U26G, G27C, G28A, C31U
DNA 1: CAATCTGAATTCCGGTCTCCC
DNA 2: TGGTGGCTACGACGGGATT
B11: ACCGGCA (DNA:RNA)
RNA: B1 RNA with C25A, U26C, G27C, U29G, G30C, C31A
DNA 1: CAATCTGAATTCCGGTCTCCC
DNA 2: TGGTGGCTACGACGGGATT
B12: CGGCAUG (DNA:RNA)
RNA: B1 RNA with U26G, G28C, U29A, G30U, C31G
DNA 1: CAATCTGAATTCCGGTCTCCC
DNA 2: TGGTGGCTACGACGGGATT
B13: AGGCAUA (DNA:RNA)
RNA: B1 RNA with C25A, U26G, G28C, U29A, G30U, C31A
DNA 1: CAATCTGAATTCCGGTCTCCC
DNA 2: TGGTGGCTACGACGGGATT
B14: GGCAUUU (DNA:RNA)
RNA: B1 RNA with C25G, U26G, G27C, G28A, G30U, C31U
DNA 1: CAATCTGAATTCCGGTCTCCC
DNA 2: TGGTGGCTACGACGGGATT
B15: AGGCAUG (DNA:RNA)
RNA: B1 RNA with C25A, U26G, G28C, U29A, G30U, C31G
DNA 1: CAATCTGAATTCCGGTCTCCC
DNA 2: TGGTGGCTACGACGGGATT
B16: AUGUCGU (DNA:RNA)
RNA: B1 RNA with C25A, G28U, U29C, C31U
DNA 1: CAATCTGAATTCCGGTCTCCC
DNA 2: TGGTGGCTACGACGGGATT
B17: GGGGGCA (DNA:RNA)
RNA: B1 RNA with C25G, U26G, U29G, G30C, C31A
DNA 1: CAATCTGAATTCCGGTCTCCC
DNA 2: TGGTGGCTACGACGGGATT

These binders were tested against T1, RBFOX1 RRM RbFoxmut (Fox-RRM*) (assay: EMSA; HiTS-Eq, 1 nM pool, 10 min; buffer printed only for the single-RNA assays: 10 mM Tris pH 7.5, 150 mM NaCl, 3.4 mM EDTA, 0.001% NP-40, 30 C). Settings: tags: His6 N-terminal (pET28a); label: 5' 32P.
Summary of the method: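 Relative association constants, normalised to the cognate motif, were derived by comparing read counts of each RNA species with those of the control reaction. The RNA sequenced was the free fraction, separated by 8% native PAGE after a 10 min equilibration in 50 µL of 1 nM 5′-radiolabelled RNA (7 randomized nucleotides) with increasing concentrations of purified wild-type or mutant RbFox RRM.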

For B1, which binding signal is on record?
The binding signal was 0.0874 KA relative to UGCAUGU.

Which binding signal does the source give for B2 here?
The binding signal was 0.0739 KA relative to UGCAUGU.

How did the binding signal turn out when B3 was run?
Its binding signal is 0.0884 KA relative to UGCAUGU.

How did the binding signal turn out when B4 was run?
Its binding signal is 0.0859 KA relative to UGCAUGU.

With B5 as the binder, how does the binding signal read?
The binding signal was 0.0784 KA relative to UGCAUGU.

With B6 as the binder, how does the binding signal read?
Its binding signal is 0.1 KA relative to UGCAUGU.

For B7, which binding signal is on record?
The binding signal was 0.0622 KA relative to UGCAUGU.

For B8, which binding signal is on record?
The binding signal was 0.0664 KA relative to UGCAUGU.

Which binding signal does the source give for B9 here?
Its binding signal is 0.108 KA relative to UGCAUGU.

B10 was tested. Which binding signal did it give?
Its binding signal is 0.834 KA relative to UGCAUGU.

For B11, which binding signal is on record?
The binding signal was 0.1 KA relative to UGCAUGU.

Which binding signal does the source give for B12 here?
Its binding signal is 0.998 KA relative to UGCAUGU.

How did the binding signal turn out when B13 was run?
The binding signal was 0.11 KA relative to UGCAUGU.

How did the binding signal turn out when B14 was run?
The binding signal was 0.0782 KA relative to UGCAUGU.

How did the binding signal turn out when B15 was run?
Its binding signal is 0.799 KA relative to UGCAUGU.

B16 was tested. Which binding signal did it give?
The binding signal was 0.137 KA relative to UGCAUGU.

How did the binding signal turn out when B17 was run?
Its binding signal is 0.128 KA relative to UGCAUGU.
